Assay [1] has as its target Thyrotropin-releasing hormone receptor (Homo sapiens) (UniProt P34981). As to the kind of experiment: qHTS assay to identify small molecule agonists of the thyrotropin-releasing hormone receptor (TRHR) signaling pathway (AID 1346891; calls by dose curve; note: series mostly up to about 58 µM). An outline of the steps:
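HEK293 cells expressing TRHR plated 18 h at 37 C/5% CO2, calcium dye-loaded 2 h at 37 C, then compound added (agonist mode); kinetic calcium fluorescence read 3 min at 1 s intervals; 15 concentrations in triplicate.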

Assay [2] can be described thus: Human pregnane X receptor (PXR) small molecule agonists, qHTS cell viability counter screen (AID 1346977). Note: nearly all actives have a fitted effect of over 50% in size. The essentials: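 PXR-Luc HepG2 cells (2,000/well, 5% charcoal-stripped FBS) preincubated 5 hr, then exposed to compounds 24 hr at 37 C. Viability read in the same wells by CellTiter-Fluor fluorescence, reagent added at 23 hr, 1 hr incubation.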
Assay [3] is described as follows: Caspase-3/7 induction in HepG2 cells by small molecules, qHTS assay (AID 1346978). Note: nearly all actives have a fitted effect of over 15% in size. The essentials:
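Wild-type HepG2 cells (2,000/well) were settled 5 h at 37 C, 5% CO2, then exposed to compounds in DMSO for 17 h. Caspase-3/7 activity was read by luminescence 30 min after adding Caspase-Glo 3/7 reagent at room temperature.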
In general terms: In qHTS, concentration-response curves come from the screen itself.

A short description of assay [4]: Caspase-3/7 induction in CHO-K1 cells by small molecules, qHTS cell viability counter screen (AID 1346979). Note: nearly all actives have a fitted effect of over 35% in size. Note: potency is the fitted concentration of half-maximal effect. The essentials: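 Wild-type CHO-K1 cells (1,500/well) treated with compound after 5 h plating; after 16 h at 37C, viability read as CellTiter-Fluor fluorescence following 1 h reagent incubation, in the same wells as the caspase read.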
The nature of assay [5]: Caspase-3/7 induction in CHO-K1 cells by small molecules, qHTS assay (AID 1346980). Note: nearly all actives have a fitted effect of over 15% in size. The essentials:
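Wild-type cells were seeded at 1,500 per well and settled 5 hr at 37 C, 5% CO2, then exposed to DMSO-dissolved compounds for 17 hr. Caspase-Glo 3/7 reagent was added, and luminescence was read after 30min at room temperature.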

A short description of assay [6]: Caspase-3/7 induction in HepG2 cells by small molecules, qHTS cell viability counter screen (AID 1346981). Note: series mostly up to about 92 µM; nearly all actives have a fitted effect of over 30% in size. An outline of the steps:
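CellTiter-Fluor fluorescence measured viability in the same wells used for Caspase-Glo 3/7. HepG2 (wild type) at 2,000 cells/well were pre-incubated 5 hr, dosed, and given reagent at 16 hr, with 1 hr further at 37C.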

Assay [7] deals with Nuclear receptor subfamily 1 group I member 2 (Rattus norvegicus) (UniProt Q9R1A7). As to the kind of experiment: Rat pregnane X receptor (rPXR) activation by small molecules, qHTS assay (AID 1346983). Note: nearly all actives have a fitted effect of over 20% in size. The following applies: rPXR luciferase reporter cells, One-Glo luminescence, 24 h; stronger effect = higher value. The essentials: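 Cell-based rPXR luciferase reporter assay, 2,000 cells per well, rested 5hr at 37 C before compound addition in DMSO, then 24 hr at 37 C. One-Glo reagent was added and luminescence read after 30 min at room temperature.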

Assay [8] deals with Cytochrome P450 2D6 (Homo sapiens) (UniProt P10635). As to the kind of experiment: Cytochrome P450 Family 2 Subfamily D Member 6 (CYP2D6) small molecule antagonists: luciferase reporter qHTS assay (AID 1671196). Note: nearly all actives have a fitted effect of over 50% in size. Note: potency is the fitted concentration of half-maximal effect. An outline of the steps:
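CYP2D6 activity was followed as luminescence from its luciferin product after a 1 h NADPH-driven reaction at room temperature. Enzyme-substrate mix and compound were pre-incubated for 10 min, and the signal was read 20 min after adding detection reagent.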
For orientation: In a reporter assay the amount or activity of a reporter protein is the signal.

Assay [9] concerns the target Cytochrome P450 2C19 (Homo sapiens) (UniProt P33261). The assay can be described thus: Cytochrome P450 Family 2 Subfamily C Member 19 (CYP2C19) small molecule antagonists: luciferase reporter qHTS assay (AID 1671197). Note: nearly all actives have a fitted effect of over 65% in size. Note: potency is the fitted concentration of half-maximal effect. An outline of the steps: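 Light output is proportional to CYP2C19 activity: proluciferin substrate is converted to luciferin, then detected by a luciferin detection reagent that also stops the 1 h, 37C NADPH-driven reaction. Ketoconazole serves as positive control.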

Assay [10] concerns the target Cytochrome P450 2C9 (Homo sapiens) (UniProt P11712). As to the kind of experiment: Cytochrome P450 Family 2 Subfamily C Member 9 (CYP2C9) small molecule antagonists: luciferase reporter qHTS assay (AID 1671198). Note: nearly all actives have a fitted effect of over 50% in size. Note: potency is the fitted concentration of half-maximal effect. An outline of the steps: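 CYP2C9 activity was measured with a P450-Glo proluciferin substrate. Enzyme–substrate mix was held with compound for 10 min at room temperature, then NADPH regeneration solution was added for 1 h at 37C. Luciferin product was read as luminescence.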

Assay [11] deals with Voltage-gated inwardly rectifying potassium channel KCNH2 (Homo sapiens) (UniProt Q12809). As to the kind of experiment: Human Ether-a-go-go-Related Gene (hERG) channel small molecule antagonists: fluorescence cell-based qHTS assay (AID 1671200).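 Note: hERG-expressing U2OS cells given a thallium stimulus after FluxOR II dye loading; series mostly up to about 77 µM; nearly all actives have a fitted effect of over 50% in size.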 The essentials:
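hERG-U2OS cells plated overnight at 37 C, loaded with FluxOR II dye 1 h at RT in dark; after 10 min, thallium stimulus added. Fluorescence (480/540 nm) read kinetically for 2 min at 1 s intervals.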

The target of assay [12] is Cytochrome P450 1A2 (Homo sapiens) (UniProt P05177). As to the kind of experiment: Cytochrome P450 Family 1 Subfamily A Member 2 (CYP1A2) small molecule antagonists: luciferase reporter qHTS assay (AID 1671199). Note: nearly all actives have a fitted effect of over 50% in size. Note: potency is the fitted concentration of half-maximal effect. An outline of the steps:
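Luminescence from luciferin formed by CYP1A2 from a proluciferin substrate, read 20 min after detection reagent. Compound was pre-incubated 10 min with enzyme-substrate, and reaction started with NADPH regeneration solution for 1 h at room temperature; furafylline control.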

Assay [13] concerns the target Cytochrome P450 3A4 (Homo sapiens) (UniProt P08684). The assay can be described thus: Cytochrome P450 Family 3 Subfamily A Member 4 (CYP3A4) small molecule antagonists: luciferase reporter qHTS assay (AID 1671201). The essentials:
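P450-Glo CYP3A4 luminescent assay: compounds preincubated 10 min at room temperature with enzyme and proluciferin substrate, NADPH regeneration added, 1 h room-temperature reaction, stopped with luciferin detection reagent; luminescence read after 20 min. Ketoconazole positive control.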

The target in assay [14] is Nuclear receptor subfamily 1 group I member 2 (Homo sapiens) (UniProt O75469). As to the kind of experiment: CYP3A4 induction through human pregnane X receptor (PXR) by small molecules, qHTS assay (AID 1346984). Note: nearly all actives have a fitted effect of over 40% in size. An outline of the steps: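 Read-out is luminescence after One-Glo addition, following a 3 hr, 37C incubation with Luciferin-IPA CYP3A4 substrate (3uM final). Before that, compounds were on DPX-2 cells (HepG2 co-transfected with PXR element plus CYP3A4-promoter luciferase) for 24 hr at 37C.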

Assay [15] has the same target. The assay can be described thus: Human pregnane X receptor (PXR) activation by small molecules, qHTS assay (AID 1346985). Note: nearly all actives have a fitted effect of over 40% in size. The essentials: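 DPX-2 cells (HepG2 co-transfected with a PXR response element and a CYP3A4-promoter luciferase construct) were seeded at 2,000 per well, rested 5 hr at 37C, then exposed to DMSO-dissolved compounds for 24 hr. Activation was read as luciferase luminescence.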

Assay [16] has the same target. As to the kind of experiment: Human pregnane X receptor (PXR) small molecule agonists, qHTS assay (AID 1346982). Note: nearly all actives have a fitted effect of over 35% in size. An outline of the steps: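 Agonist mode: luminescence from ONE-Glo after 24 h compound exposure at 37C in HepG2 cells carrying hPXR-responsive CYP3A4 luciferase, plated in charcoal-stripped serum medium 5 h beforehand.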

The structures appear in SMILES notation. Where “and” joins values, the source holds several entries; their conditions need not be identical. Equal entries are not always repeated. Results filed as inconclusive are left out. The source holds several records for some structures; these can differ, active in one and inactive in another. Calls of active or inactive are those of the source. Unless noted, calls come from the whole dose curve; as a rule, active = well fitted curve in the direction sought with a large enough effect in the repeat runs; inconclusive = weak or mixed curves; inactive = no such curve, though single readings can be large; an effect the other way counts as inactive or inconclusive.
% is set by controls: 0 for no effect and ±100 for the full control effect.

Sequence of Cytochrome P450 2C9 (Homo sapiens) (P11712 whole entry, looked up): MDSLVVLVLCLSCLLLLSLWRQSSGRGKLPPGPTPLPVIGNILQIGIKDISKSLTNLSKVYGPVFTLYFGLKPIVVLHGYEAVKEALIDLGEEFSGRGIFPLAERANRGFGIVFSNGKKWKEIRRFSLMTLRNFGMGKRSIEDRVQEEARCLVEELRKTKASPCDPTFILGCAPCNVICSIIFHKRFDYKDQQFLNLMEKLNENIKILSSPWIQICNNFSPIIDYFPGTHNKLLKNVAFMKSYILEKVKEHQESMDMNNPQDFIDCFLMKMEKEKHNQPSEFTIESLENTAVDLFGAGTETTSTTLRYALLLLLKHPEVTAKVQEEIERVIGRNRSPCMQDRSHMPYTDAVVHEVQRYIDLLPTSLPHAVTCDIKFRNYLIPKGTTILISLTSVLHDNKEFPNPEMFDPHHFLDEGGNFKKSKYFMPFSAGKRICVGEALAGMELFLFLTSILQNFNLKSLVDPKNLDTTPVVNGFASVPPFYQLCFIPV
Sequence of Cytochrome P450 2D6 (Homo sapiens) (P10635 whole entry, looked up): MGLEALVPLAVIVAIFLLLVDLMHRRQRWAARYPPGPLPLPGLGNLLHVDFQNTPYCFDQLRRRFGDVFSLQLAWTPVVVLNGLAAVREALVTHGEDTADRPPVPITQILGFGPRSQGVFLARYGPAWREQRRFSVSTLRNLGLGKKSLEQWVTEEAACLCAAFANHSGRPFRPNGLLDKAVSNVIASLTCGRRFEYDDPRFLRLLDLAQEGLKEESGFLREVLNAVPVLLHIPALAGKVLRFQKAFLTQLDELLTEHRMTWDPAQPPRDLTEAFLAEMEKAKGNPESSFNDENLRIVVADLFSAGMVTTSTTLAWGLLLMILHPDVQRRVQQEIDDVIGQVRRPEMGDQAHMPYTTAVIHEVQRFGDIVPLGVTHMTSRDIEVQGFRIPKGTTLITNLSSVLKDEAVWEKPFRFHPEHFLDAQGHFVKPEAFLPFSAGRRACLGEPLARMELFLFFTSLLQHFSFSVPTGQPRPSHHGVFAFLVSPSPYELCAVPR
Sequence of Nuclear receptor subfamily 1 group I member 2 (Homo sapiens) (O75469 whole entry, looked up): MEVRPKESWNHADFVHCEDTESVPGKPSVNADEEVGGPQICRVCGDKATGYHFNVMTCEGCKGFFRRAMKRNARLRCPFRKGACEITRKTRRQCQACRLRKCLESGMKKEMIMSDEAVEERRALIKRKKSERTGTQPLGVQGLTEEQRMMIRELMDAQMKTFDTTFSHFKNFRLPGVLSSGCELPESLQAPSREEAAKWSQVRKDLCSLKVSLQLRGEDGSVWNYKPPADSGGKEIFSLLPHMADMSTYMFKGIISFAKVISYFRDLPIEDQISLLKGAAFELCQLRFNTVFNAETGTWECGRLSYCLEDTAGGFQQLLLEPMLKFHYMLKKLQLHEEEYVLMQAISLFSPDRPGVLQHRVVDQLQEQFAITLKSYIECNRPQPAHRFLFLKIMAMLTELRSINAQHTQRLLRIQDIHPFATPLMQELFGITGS
Sequence of Cytochrome P450 3A4 (Homo sapiens) (P08684 whole entry, looked up): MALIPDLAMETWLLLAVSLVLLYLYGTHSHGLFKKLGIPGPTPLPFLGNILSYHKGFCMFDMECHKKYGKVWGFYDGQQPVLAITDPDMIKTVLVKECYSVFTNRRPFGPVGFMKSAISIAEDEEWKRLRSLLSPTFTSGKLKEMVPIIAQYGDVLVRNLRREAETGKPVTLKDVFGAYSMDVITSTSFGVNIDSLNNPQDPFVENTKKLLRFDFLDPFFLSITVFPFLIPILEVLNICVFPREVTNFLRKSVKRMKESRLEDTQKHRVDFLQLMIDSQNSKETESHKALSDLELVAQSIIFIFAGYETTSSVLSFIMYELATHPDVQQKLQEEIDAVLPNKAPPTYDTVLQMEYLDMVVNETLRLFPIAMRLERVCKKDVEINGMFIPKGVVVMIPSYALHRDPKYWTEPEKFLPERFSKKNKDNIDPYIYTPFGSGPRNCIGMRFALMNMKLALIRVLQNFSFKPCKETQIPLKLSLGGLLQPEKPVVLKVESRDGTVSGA
Sequence of Cytochrome P450 1A2 (Homo sapiens) (P05177 whole entry, looked up): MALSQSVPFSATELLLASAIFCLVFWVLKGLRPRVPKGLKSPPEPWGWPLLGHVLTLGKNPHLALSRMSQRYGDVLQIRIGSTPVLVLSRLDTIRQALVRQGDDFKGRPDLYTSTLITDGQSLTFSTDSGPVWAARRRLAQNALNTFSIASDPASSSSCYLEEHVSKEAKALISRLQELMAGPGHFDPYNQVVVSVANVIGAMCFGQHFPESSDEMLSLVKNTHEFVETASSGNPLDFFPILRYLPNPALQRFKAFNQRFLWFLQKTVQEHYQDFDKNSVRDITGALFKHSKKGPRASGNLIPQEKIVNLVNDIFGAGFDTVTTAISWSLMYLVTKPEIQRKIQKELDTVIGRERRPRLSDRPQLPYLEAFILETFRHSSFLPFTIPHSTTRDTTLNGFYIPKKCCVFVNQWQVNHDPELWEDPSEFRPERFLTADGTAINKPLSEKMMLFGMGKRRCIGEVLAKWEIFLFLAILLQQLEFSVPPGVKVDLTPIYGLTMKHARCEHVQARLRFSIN
Sequence of Nuclear receptor subfamily 1 group I member 2 (Rattus norvegicus) (Q9R1A7 whole entry, looked up): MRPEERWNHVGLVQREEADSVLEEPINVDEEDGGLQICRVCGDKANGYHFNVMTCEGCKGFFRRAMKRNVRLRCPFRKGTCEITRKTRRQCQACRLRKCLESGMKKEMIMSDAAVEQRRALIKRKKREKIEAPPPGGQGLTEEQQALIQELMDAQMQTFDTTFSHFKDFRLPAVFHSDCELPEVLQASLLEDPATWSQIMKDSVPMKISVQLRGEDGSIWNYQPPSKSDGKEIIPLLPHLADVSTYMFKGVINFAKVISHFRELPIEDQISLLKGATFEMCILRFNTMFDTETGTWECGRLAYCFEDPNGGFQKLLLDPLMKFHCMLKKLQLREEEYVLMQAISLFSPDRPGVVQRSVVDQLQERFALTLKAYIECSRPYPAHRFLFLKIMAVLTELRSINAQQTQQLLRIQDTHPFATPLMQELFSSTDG
Sequence of Thyrotropin-releasing hormone receptor (Homo sapiens) (P34981 whole entry, looked up): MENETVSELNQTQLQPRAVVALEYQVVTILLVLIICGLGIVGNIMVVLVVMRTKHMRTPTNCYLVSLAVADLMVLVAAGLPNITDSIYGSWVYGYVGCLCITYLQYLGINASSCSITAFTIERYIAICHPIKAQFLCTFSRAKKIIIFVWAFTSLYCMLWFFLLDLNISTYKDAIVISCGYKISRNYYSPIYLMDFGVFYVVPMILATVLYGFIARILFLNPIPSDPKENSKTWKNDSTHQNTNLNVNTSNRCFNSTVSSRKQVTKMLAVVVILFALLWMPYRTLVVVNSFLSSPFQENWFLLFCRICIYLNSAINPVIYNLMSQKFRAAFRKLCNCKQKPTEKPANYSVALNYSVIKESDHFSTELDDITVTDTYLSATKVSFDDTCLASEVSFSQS
Sequence of Voltage-gated inwardly rectifying potassium channel KCNH2 (Homo sapiens) (Q12809 whole entry, looked up): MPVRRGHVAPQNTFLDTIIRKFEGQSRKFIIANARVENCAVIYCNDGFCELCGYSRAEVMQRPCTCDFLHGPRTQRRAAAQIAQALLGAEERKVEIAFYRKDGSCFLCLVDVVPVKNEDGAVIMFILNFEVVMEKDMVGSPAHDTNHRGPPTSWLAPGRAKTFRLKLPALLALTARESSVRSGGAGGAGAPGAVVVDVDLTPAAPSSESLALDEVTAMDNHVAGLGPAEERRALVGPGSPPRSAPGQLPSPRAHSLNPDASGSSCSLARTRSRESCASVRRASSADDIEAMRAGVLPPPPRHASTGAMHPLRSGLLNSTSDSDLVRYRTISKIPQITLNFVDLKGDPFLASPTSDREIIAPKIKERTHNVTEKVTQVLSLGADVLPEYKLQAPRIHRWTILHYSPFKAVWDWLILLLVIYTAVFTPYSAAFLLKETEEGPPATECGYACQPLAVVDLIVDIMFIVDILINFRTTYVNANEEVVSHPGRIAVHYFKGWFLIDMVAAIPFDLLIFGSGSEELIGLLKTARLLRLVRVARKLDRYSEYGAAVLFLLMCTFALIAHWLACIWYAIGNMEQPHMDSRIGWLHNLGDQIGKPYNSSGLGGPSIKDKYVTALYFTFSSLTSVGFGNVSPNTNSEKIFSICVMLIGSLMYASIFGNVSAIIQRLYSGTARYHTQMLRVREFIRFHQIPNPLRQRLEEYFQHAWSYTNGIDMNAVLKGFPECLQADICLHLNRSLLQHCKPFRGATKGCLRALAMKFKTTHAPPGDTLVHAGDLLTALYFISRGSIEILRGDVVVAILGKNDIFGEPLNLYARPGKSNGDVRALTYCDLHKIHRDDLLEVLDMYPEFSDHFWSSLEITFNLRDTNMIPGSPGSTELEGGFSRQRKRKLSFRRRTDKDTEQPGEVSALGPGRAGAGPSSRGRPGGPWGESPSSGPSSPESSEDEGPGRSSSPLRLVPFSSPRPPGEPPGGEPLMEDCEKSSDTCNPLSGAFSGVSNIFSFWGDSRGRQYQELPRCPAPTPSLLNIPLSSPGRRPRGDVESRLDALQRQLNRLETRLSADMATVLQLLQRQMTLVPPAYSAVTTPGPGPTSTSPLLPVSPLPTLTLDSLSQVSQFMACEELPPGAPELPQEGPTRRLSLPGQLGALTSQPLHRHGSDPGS
Sequence of Cytochrome P450 2C19 (Homo sapiens) (P33261 whole entry, looked up): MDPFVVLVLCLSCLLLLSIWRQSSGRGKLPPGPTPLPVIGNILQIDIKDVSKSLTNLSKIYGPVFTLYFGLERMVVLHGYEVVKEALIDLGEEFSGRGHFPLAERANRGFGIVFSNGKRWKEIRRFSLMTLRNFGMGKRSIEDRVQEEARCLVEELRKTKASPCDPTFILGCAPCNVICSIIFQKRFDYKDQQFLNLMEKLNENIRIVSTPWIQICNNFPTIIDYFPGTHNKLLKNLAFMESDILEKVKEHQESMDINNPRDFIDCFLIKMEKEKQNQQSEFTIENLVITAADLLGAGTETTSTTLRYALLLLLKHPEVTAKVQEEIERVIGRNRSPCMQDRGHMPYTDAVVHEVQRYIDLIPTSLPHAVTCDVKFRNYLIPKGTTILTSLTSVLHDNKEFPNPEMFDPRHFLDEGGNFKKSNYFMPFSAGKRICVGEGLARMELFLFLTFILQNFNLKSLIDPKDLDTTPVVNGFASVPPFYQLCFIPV

Take `C[C@]12CCC(=O)C=C1CC[C@@H]1[C@@H]2[C@@H](O)C[C@@]2(C)[C@H]1CC[C@]2(O)C(=O)CO`: the compound was classed as inactive in assay [1] and in assay [5]. Also, the Potency entry in assay [2], in [3], in assay [4], in assay [6], in [8] and in assay [9] was “inactive” each time. Further, the Potency entry in assay [10] and in assay [11] was “inactive” each time. In assay [7], the max activation is 9.15% (inactive).
In the case of `CC1(C)NC(=O)NC1=O`, the compound was classed as inactive in assay [1] and in assay [5]. Besides, the Potency entry in assay [2], in assay [3], in [4], in assay [6], in [8] and in assay [9] was “inactive” throughout. Moreover, the Potency result in assay [10], in assay [11] and in assay [13] was “inactive” throughout. Besides, the Potency in assay [12] was 35.8 µM (active).
For the compound `COC(=O)CCCC(=O)OC`, the compound was classed as inactive in assay [1] and in [5]. In addition, the Potency entry in assay [2], in [3], in assay [6], in [8], in assay [9] and in [10] was “inactive” each time. Besides, the Potency result in assay [12], in assay [11] and in assay [13] was “inactive” in each case. Also, the Potency in assay [4] was 54 µM (active) and inactive.
Turning to `O=C(O)c1ccc(S(=O)(=O)N(Cl)Cl)cc1`, the compound was classed as inactive in [1], in assay [5] and in assay [15]. Moreover, the Potency entry in assay [2], in [3], in assay [4], in assay [6], in assay [14] and in assay [9] was “inactive” in each case. Besides, the Potency entry in assay [10], in assay [12], in [11] and in [13] was “inactive” each time. Further, the max activation in assay [7] is 4.13% (inactive). Further, the Potency in assay [8] is 35.8 µM (active) and inactive.
For the compound `CCOC(=O)c1ccc(N)cc1`, the call in assay [1], in assay [5] and in [15] was inactive. Besides, the Potency result in [2], in assay [3], in assay [4], in assay [6], in assay [14] and in [8] was “inactive” each time. Besides, the Potency entry in assay [11] and in [13] was “inactive” throughout. Besides, the max activation in [7] is -0.927% (inactive). For the same compound, the Potency was 39.9 µM (active) and inactive in assay [9]; 35.6 µM (active) in assay [10]; 12.6 µM (active) in [12].
In the case of `CCOCCOCCOCCO`, the compound was classed as inactive in assay [1] and in assay [5]. The Potency result in assay [2], in [3], in assay [4], in [6], in assay [16] and in [8] was “inactive” in each case. The Potency entry in assay [11] and in assay [13] was “inactive” throughout. Besides, in [9], the Potency was 82.4 µM (active) and inactive.
In the case of `COCCOC(=O)c1ccccc1C(=O)OCCOC`, the compound was classed as inactive in [1] and in assay [5]. The Potency entry in [2], in assay [3], in [4], in assay [6], in assay [16] and in [8] was “inactive” throughout. Further, the Potency result in assay [11] and in assay [13] was “inactive” throughout. Further, the Potency in assay [9] was 22.6 µM (active) and 25.2 µM (active); in assay [12], 22.6 µM (active) and 35.6 µM (active).
For the compound `NCCNCCN`, the call in assay [1] and in assay [5] was inactive. Also, the Potency entry in [2], in assay [3], in assay [4], in assay [6], in assay [9] and in assay [10] was “inactive” in each case. The Potency entry in [11] and in [13] was “inactive” each time. Besides, the Potency in assay [8] was 63.5 µM (active); in assay [12], 71.2 µM (active) and inactive.
For `O=C1CCCC1`, the outcome in assay [1] and in [5] was inactive. The Potency entry in assay [2], in [3], in assay [4], in assay [6], in assay [8] and in assay [9] was “inactive” in each case. Moreover, the Potency entry in assay [10], in assay [12], in [11] and in [13] was “inactive” in each case.

The values above are taken from PubChem BioAssay (Tox21).
